Whole data set: some 33,000 sequences, median “E-score (-0.5 to 0.5)” near -0.036, cut for the highest 2% near 0.37. The sample holds the highest values, similar sequences and a random draw of the others, so the mix is not that of the screen.
Molecular target: T1, Yer064c (UniProt P40041)
T1 sequence: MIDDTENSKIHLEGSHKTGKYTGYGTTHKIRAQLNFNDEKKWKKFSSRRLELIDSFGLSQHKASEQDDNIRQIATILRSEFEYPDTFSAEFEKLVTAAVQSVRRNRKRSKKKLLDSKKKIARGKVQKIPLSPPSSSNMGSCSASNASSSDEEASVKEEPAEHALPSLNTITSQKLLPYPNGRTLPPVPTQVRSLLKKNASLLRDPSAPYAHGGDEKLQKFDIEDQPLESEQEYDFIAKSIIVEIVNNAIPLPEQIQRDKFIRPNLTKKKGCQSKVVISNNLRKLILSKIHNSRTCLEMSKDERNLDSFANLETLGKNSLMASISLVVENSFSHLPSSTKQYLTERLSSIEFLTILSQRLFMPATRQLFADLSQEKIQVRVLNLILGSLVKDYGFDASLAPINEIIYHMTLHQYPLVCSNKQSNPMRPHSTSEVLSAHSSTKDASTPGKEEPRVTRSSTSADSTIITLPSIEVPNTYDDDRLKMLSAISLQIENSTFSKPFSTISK
Assay: PBM E-score (8-mer binding enrichment) (E-score (-0.5 to 0.5)); higher = stronger / more preferred TF binding
Conditions: protein concentration: 200 nM; construct: GST-full length
Procedure: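 Universal 'all 10-mer' protein binding microarrays (Agilent AMADID 015681) probed with GST-tagged S. cerevisiae TFs (full-length or DBD) made by in vitro transcription/translation (PURExpress), about 100-200 nM. Bound TF was detected with fluorescent anti-GST. Each ungapped 8-mer (which stands for itself and its reverse complement) is scored by the PBM enrichment score (E-score), a modified Wilcoxon-Mann-Whitney statistic from -0.5 to +0.5, computed with the Universal PBM Analysis Suite. Scale: above 0.35 generally sequence-specific binding.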

Row | Sequence | PBM E-score
1 | ACGGGCTA | -0.288
2 | GCGAATCA | 0.414
3 | CCCTTGAA | -0.0587
4 | ATGTAACG | -0.038
5 | CGGTTTAG | -0.1
6 | AGTCGTAT | 0.379
7 | AGTTCCAC | -0.0556
8 | CTTACTAC | -0.0948
9 | AAGATGAC | 0.312
10 | CAAAACTC | -0.0536
11 | TAGACTCA | 0.413
12 | CTCCCGAG | 0.0821
13 | CTTAGGCC | -0.115
14 | ATCAGGGG | -0.00776
15 | CGTCTTAG | -0.188
16 | AGGATTTC | -0.125
17 | GCGTCAGC | -0.304
18 | CCTTGGAA | -0.185
19 | ACGCCTAG | -0.133
20 | TAATAGCA | -0.09
21 | AAATCATT | 0.359
22 | AACCCATA | 0.111

Row | Sequence | PBM E-score
23 | GTTAGTCA | 0.49
24 | AGTCGTCG | 0.375
25 | ACCCAACA | -0.144
26 | ATAAGTCC | 0.161
27 | CATCCTAA | 0.0625
28 | GAGCGTAA | 0.0724
29 | GACCTGTA | -0.193
30 | AATGACTA | 0.487
31 | GGAGGACC | -0.37
32 | AGGAGTAA | 0.177
33 | GAGTCAAA | 0.461
34 | AACTCTCG | -0.105
35 | ATGAGCCA | 0.396
36 | ACGTGACT | 0.468
37 | GATTTACC | 0.00206
38 | GCTACTAA | -0.101
39 | AGCAGTCA | 0.412
40 | AAAGACTA | 0.392
41 | CACTACCA | -0.0175
42 | GGCACGGA | -0.127
43 | CCCGAGGG | -0.0969
44 | AGTTTTGC | 0.0632

Row | Sequence | PBM E-score
45 | AGAGTCCG | 0.212
46 | ACAGTCAC | 0.405
47 | CGGATTCA | 0.194
48 | GACTAAAA | 0.429
49 | CGTCGTGC | -0.106
50 | CGGTCAAG | -0.055
51 | ACTCAGCT | 0.216
52 | GACTAGGA | 0.376
53 | AGTGAGTC | 0.474
54 | AGCCCAAA | 0.141
55 | CGGTATAC | -0.119
56 | CAAGTCAA | 0.196
57 | CCCACGTC | -0.157
58 | ACTCAGCG | 0.269
59 | AGGAGTCC | 0.297
60 | GGTCATAC | 0.123
61 | GGTATCAA | 0.0678
62 | GAGACTGA | 0.28
63 | CACTATAA | -0.0109
64 | ATAGTTGC | 0.0257
65 | GAGACTAC | 0.36
66 | GGACTCCC | 0.214

Row | Sequence | PBM E-score
67 | AAGAGTCG | 0.423
68 | AAGACTTC | 0.241
69 | CATTTTGC | -0.0161
70 | GAGACTTA | 0.24
71 | GAGACATA | 0.334
72 | AAGGAGTA | 0.0121
73 | AACTAAAA | 0.0564
74 | ACATCACA | -0.0462
75 | GCGGTTAC | 0.0193
76 | GGCAGTCA | 0.445
77 | GAAGAGCC | -0.222
78 | CTGGCTAA | 0.23
79 | ACCCTATG | 0.155
80 | CGATCACC | -0.0685
81 | ACGAGCGA | -0.0924
82 | ATGGCTCC | 0.256
83 | ATTTTGTA | 0.00667
84 | CTAGCACA | -0.147
85 | TTAATCAA | 0.371
86 | TAGTCAAA | 0.417
